Data reported in ChEMBL document CHEMBL3988442, “University of Dundee, Small-Polar-MMV Screening Library” (2021).

molecular target: AMP-activated protein kinase, AMPK (Homo sapiens) (UniProt P54646+O43741+P54619+Q9UGJ0+Q9Y478+Q13131+Q9UGI9); assay: AMP-dependent Kinase enzyme assay. An in vitro enzyme assay that detects ADP turnover that is directly proportional to AMPK activity. This uses naive AMPK that is activated during the assay with MK-8722; assay type: functional; parameters: scale not given: direction of the effect not stated beside the values; settings: 30 µM

**Q.** How did the Percent Effect turn out when `O=C(CCOc1ccc(Cl)cc1)NCCCn1cccn1` was run?
**A.** Its Percent Effect is -3.71%.

**Q.** Which Percent Effect does the source give for `CSc1ccc(C(=O)C2CCCN(C(=O)CCn3cncn3)C2)cc1` (stereo not given) here?
**A.** The Percent Effect was 10.4%.

**Q.** `CN1C(=O)c2ccc(C(=O)N(Cc3cnn(C)c3)C3CC3)cc2C1=O` was tested. Which Percent Effect did it give?
**A.** Its Percent Effect is 11.4%.

**Q.** With `Cc1ccccc1N1CCN(C(=O)CCc2nncn2C)C(C)C1` (stereo not given) as the compound, how does the Percent Effect read?
**A.** Its Percent Effect is 6.58%.

**Q.** Which Percent Effect does the source give for `OC(CNCCc1nnc2ccccn12)c1ccc(F)c(F)c1` (stereo not given) here?
**A.** The Percent Effect was 14.5%.

**Q.** Which Percent Effect does the source give for `CN1C[C@@H]2CC[C@H](C1)N(Cc1ccccc1OCCN1CCOCC1)C2` here?
**A.** Its Percent Effect is -106%.

**Q.** With `Cc1cc(NC(C)c2csc(C)n2)n2nc(C)c(C)c2n1` (stereo not given) as the compound, how does the Percent Effect read?
**A.** The Percent Effect was 10%.

**Q.** For `NCC(CO)Cc1ccc(C(F)(F)F)cc1` (stereo not given), which Percent Effect is on record?
**A.** Its Percent Effect is -3.66%.

**Q.** With `Cc1ccn(C)c(=O)c1NC(=O)N(C)Cc1cccc(OC(C)C)c1` as the compound, how does the Percent Effect read?
**A.** The Percent Effect was -92.7%.

**Q.** With `Cc1nc(NCc2cccnc2)cc(C2COCCN2)n1` (stereo not given) as the compound, how does the Percent Effect read?
**A.** The Percent Effect was 3.04%.

**Q.** For `COCCCS(=O)(=O)N1CCN(Cc2cccn2C)CC1`, which Percent Effect is on record?
**A.** The Percent Effect was 2.25%.

**Q.** For `CN(CCCc1cnn(C)c1)Cc1cc2n(n1)CCCNC2`, which Percent Effect is on record?
**A.** Its Percent Effect is -0.861%.

**Q.** Which Percent Effect does the source give for `Cc1[nH]nc(CCC(=O)N2C[C@H]3CC[C@@H]2CN(C(=O)N(C)C)C3)c1C` here?
**A.** The Percent Effect was 0.209%.

**Q.** `COc1ncc(NCc2ccc(Cl)c(Cl)c2)cc1C(N)=O` was tested. Which Percent Effect did it give?
**A.** The Percent Effect was 18.2%.

**Q.** `CC(C)(C)NC(=O)CN1CCNCC1` was tested. Which Percent Effect did it give?
**A.** The Percent Effect was 1.56%.

**Q.** How did the Percent Effect turn out when `COc1cccc(S(=O)(=O)N2CCOC(C)(C(N)=O)C2)c1` (stereo not given) was run?
**A.** Its Percent Effect is 22.4%.

**Q.** With `CCc1ccc(C(=O)N2CCCCC2CNS(C)(=O)=O)o1` (stereo not given) as the compound, how does the Percent Effect read?
**A.** Its Percent Effect is -5.12%.

**Q.** For `Cc1ccc(CNc2ccn(CCC(N)=O)n2)c(Br)c1`, which Percent Effect is on record?
**A.** Its Percent Effect is 1.48%.

**Q.** Which Percent Effect does the source give for `O=C(c1cc(-c2ccccc2)nc2onc(C3CC3)c12)N1CC[C@H](O)C1` here?
**A.** The Percent Effect was 4.85%.

**Q.** With `O=C(NCc1ccc(Br)c(F)c1)Nc1cn[nH]c1` as the compound, how does the Percent Effect read?
**A.** Its Percent Effect is -0.537%.

**Q.** Which Percent Effect does the source give for `Cc1[nH]c2c(C)ccc(C)c2c1CC(=O)NC1CCCNC1=O` (stereo not given) here?
**A.** Its Percent Effect is 6.1%.

**Q.** `O=C(c1cnccn1)N1CCCC(C2=Nc3ccccc3S(=O)(=O)N2)C1` (stereo not given) was tested. Which Percent Effect did it give?
**A.** The Percent Effect was 22%.

**Q.** How did the Percent Effect turn out when `CCOc1ccccc1C(C(=O)O)N(C)Cc1nc(C)c[nH]1` (stereo not given) was run?
**A.** Its Percent Effect is 7.59%.

**Q.** How did the Percent Effect turn out when `O=C(NCc1cccnc1-n1cncn1)c1cc(Cl)ccn1` was run?
**A.** The Percent Effect was -11.1%.

**Q.** `COc1ccccc1-c1cccc(C2CCCN(C3CCOCC3)C2)n1` (stereo not given) was tested. Which Percent Effect did it give?
**A.** The Percent Effect was -7.08%.

**Q.** Which Percent Effect does the source give for `CC(C)n1cc(CN(C)C[C@@H]2CCCN3CCCC[C@H]23)cn1` here?
**A.** Its Percent Effect is 3.96%.

**Q.** Which Percent Effect does the source give for `Cc1nnc(N2CCc3cnc(C(C)C)nc3C2)c(C#N)c1C` here?
**A.** The Percent Effect was -15.2%.

**Q.** How did the Percent Effect turn out when `c1ccc2c(NC3CCc4ncnn4C3)ncnc2c1` (stereo not given) was run?
**A.** The Percent Effect was 2.92%.

**Q.** For `CC(=O)Nn1ccc2c(nnc3c(-c4ccccc4)cnn32)c1=O`, which Percent Effect is on record?
**A.** The Percent Effect was 12.7%.

**Q.** Which Percent Effect does the source give for `COc1ncc(NCc2ccc(C#N)cc2)cc1C(N)=O` here?
**A.** The Percent Effect was 2.92%.

**Q.** `CC(C)CN(Cc1ccccn1)Cc1ccccc1OCC(=O)O` was tested. Which Percent Effect did it give?
**A.** Its Percent Effect is -7.24%.

**Q.** How did the Percent Effect turn out when `Cc1cccc(C(=O)Nc2c(C(N)=O)n[nH]c2C)c1C` was run?
**A.** The Percent Effect was -0.641%.

**Q.** Which Percent Effect does the source give for `COc1cccc(-c2n[nH]cc2-c2nc(CN3CCCC3)no2)c1` here?
**A.** The Percent Effect was -4.34%.

**Q.** For `CC(C)(C(=O)N[C@@H]1CCC[C@@H](O)[C@@H]1O)c1cccc(F)c1`, which Percent Effect is on record?
**A.** Its Percent Effect is 15.9%.

**Q.** Which Percent Effect does the source give for `O=C1CCC2(CCNCC2)CN1Cc1nnc2ccccn12` here?
**A.** The Percent Effect was 8.07%.

**Q.** `CC(NCc1cnc(N2CCOCC2)s1)c1ccc(Cl)s1` (stereo not given) was tested. Which Percent Effect did it give?
**A.** The Percent Effect was 9.15%.

**Q.** How did the Percent Effect turn out when `CC(C(=O)NCCc1ccc2c(c1)OCCO2)n1cncn1` (stereo not given) was run?
**A.** The Percent Effect was -6.97%.

**Q.** `CCc1nc(CCNc2ncccc2S(N)(=O)=O)sc1C` was tested. Which Percent Effect did it give?
**A.** The Percent Effect was -3.81%.

**Q.** For `CCc1nc(CNc2cc(C)nc(-c3cccnc3)n2)cs1`, which Percent Effect is on record?
**A.** Its Percent Effect is -0.151%.

**Q.** Which Percent Effect does the source give for `CC(O)CN(C)S(=O)(=O)c1ccc(C#N)cc1F` (stereo not given) here?
**A.** The Percent Effect was 1.31%.
